Rows were chosen to be rich in hits. Some 1.7% of all compounds tested hit in one or more screens of this group.
TLR9-MyD88 block: TLR9-MyD88 interaction inhibition; CHO BLA complementation TLR9-MyD88, CCF4 FRET ratio; inhibition, % at 4.98 µM; Q9NR96+Q99836; 340,000 tested, 0.21% active;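 active = inhibition above the mean over all tested compounds plus 3 SD, cut at about 21% in these data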;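 note: 0% = DMSO only wells and 100% = clavulanate BLA inhibitor control wells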
ABCB6 inh MLPCN: inhibitors of human ABC transporter ABCB6; K562-ABCB6 porphyrin accumulation, flow cytometry, 1 h; active compounds read low; 360,000 tested, 0.19% active; fluorescence ratio to DMSO, % at 10 µM; AID 602162;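 active = fluorescence ratio to DMSO below 75%, the collection mean minus 3 SD; inconclusive = too few cells collected in the well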;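 note: signal is porphyrin accumulated inside mitochondria; 100% equals median channel fluorescence of DMSO control wells; lower ratio means ABCB6 inhibition with less porphyrin fluorescence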
TLR4-MyD88 BLA: TLR4-MyD88 interaction inhibition in cells | O00206+Q99836 | HeLa CL3-4 TLR4/MyD88 BLA complementation, FRET ratio | inhibition, % at 8.4 µM | 200,000 tested, 0.18% active | AID 861; in the data active = inhibition above about 25%;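 note: 0% = vehicle and 100% = reference inhibitor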
NOD2-RIPK2 inh: inhibitors of human NOD2-RIPK2 interaction | 360,000 tested, 0.38% active | inhibition, % at 4.98 µM | CHO BLA complementation NOD2-RIPK2, CCF4 ratio | O43353; in the data active = inhibition above about 21%;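 note: 0% = vehicle only and 100% = reference blocker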
Target sequence (O43353 whole entry, looked up): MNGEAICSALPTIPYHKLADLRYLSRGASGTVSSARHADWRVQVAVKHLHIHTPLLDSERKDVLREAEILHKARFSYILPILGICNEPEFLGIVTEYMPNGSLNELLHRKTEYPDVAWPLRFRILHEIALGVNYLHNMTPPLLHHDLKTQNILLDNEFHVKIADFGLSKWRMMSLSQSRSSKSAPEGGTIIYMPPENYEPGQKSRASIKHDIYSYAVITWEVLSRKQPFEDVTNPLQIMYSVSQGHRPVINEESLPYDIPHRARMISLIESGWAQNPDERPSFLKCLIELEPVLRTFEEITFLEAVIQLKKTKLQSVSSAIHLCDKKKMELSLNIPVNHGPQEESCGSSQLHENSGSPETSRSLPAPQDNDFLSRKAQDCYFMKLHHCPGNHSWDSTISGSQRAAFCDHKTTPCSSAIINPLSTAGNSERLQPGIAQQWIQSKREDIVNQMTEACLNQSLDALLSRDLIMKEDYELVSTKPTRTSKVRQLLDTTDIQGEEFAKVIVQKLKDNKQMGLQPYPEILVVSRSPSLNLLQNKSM
Myeloid diff 2: compounds promoting myeloid differentiation | ER-HoxA9 myeloid progenitors, lysozyme-GFP differentiation, flow cytometry | calls only at 10 µM | 360,000 tested, 1% active | AID 624256;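 active = normalized GFP-positive differentiation at or above the plate's own cutoff, the solvent-only control mean plus 3 SD; inconclusive = no clear call, values can overlap the other calls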;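 note: cells exposed to compound for four days before flow analysis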
NOD2 RIPK2 conf: NOD2-RIPK2 interaction inhibition confirmed; CHO cells, NOD2-RIPK2 BLA complementation, CCF4 FRET; 1,200 tested, 70% active; AID 624370; shares compounds with NOD2-RIPK2 inh; inhibition, % at 4.98 µM;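 active = mean inhibition across replicates above a set limit taken from the earlier primary screen, cut at about 21% in these data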;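 note: 0% = DMSO-only wells and the high end = clavulanate BLA-blocked wells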
BLA counter: hits BLA reporter in NOD2-RIPK2 inhibitor counterscreen; shares compounds with NOD2-RIPK2 inh; CHO BLA reporter, CCF4 FRET ratio; inhibition, % at 4.98 µM; 1,200 tested, 57% active; AID 624371;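 active = mean inhibition above the low-control mean inhibition plus three low-control SD, cut at about 11% in these data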;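 note: 0% = DMSO only wells and 100% = clavulanate high control wells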
An asterisk follows results filed as active; i = inactive; ? = inconclusive; / = not tested or not shown.

SMILES	TLR9-MyD88 block	ABCB6 inh MLPCN	TLR4-MyD88 BLA	NOD2-RIPK2 inh	Myeloid diff 2	NOD2 RIPK2 conf	BLA counter
Cc1ccc2c(c1)C(c1ccc(F)cc1)N(C(=O)c1ccccc1Br)CC(=O)N2 (centres undefined)	-9.4	97.0	/	2.6	i	/	/
O=C(Nc1cc(Br)ccc1O)C1CC(c2c(F)cccc2Cl)=NO1 (centres undefined)	1.9	99.0	/	21.7*	i	0.1	-3.1
O=C(Nc1cccc(F)c1)c1cc(S(=O)(=O)N2CCOCC2)ccc1N1CCCC1	5.5	98.0	/	-9.2	i	/	/
O=C(c1ccc(Br)cc1)C(CN1CCOCC1)c1ccccc1 (centres undefined)	14.5	89.0	/	25.6*	/	26.7*	-2.9
Cc1cc(NC(=O)CCCS(=O)(=O)c2nc(-c3cccs3)cc(C(F)(F)F)n2)no1	20.2	85.0	23.1	67.6*	/	43.4*	15.2*
NC(=O)c1ccc2c(=O)c(O)c(-c3cc(Cl)c(N)c(Cl)c3)[nH]c2c1	13.8	98.0	/	38.2*	i	29.6*	28.9*
CCn1c(NCc2cc(Cl)ccc2O)nc2ccccc21	-4.9	96.0	/	45.8*	i	-1.4	-1.1
COC(=O)CCS(=O)(=O)c1nc(-c2ccccc2)cc(C(F)(F)F)n1	19.3	99.0	14.8	44.4*	?	59.3*	13.3*
Cc1cccc(NC(=O)CNC(=O)c2ccc3c(c2)OCO3)n1	-0.7	95.0	/	37.6*	i	-6.4	2.1
CN1C=CC(=O)[C@@H](OC(=O)Nc2ccc(Br)cc2)[C@H]1c1ccccc1Br	-4.5	98.0	/	22.8*	/	-2.4	-5.6
Cc1cccc(C)c1NC(=O)C(=O)NCC1CCCN1S(=O)(=O)c1ccccc1 (centres undefined)	-5.9	214.0	/	6.2	i	/	/
O=C(NCc1ccc(Cl)cc1)C1CCC(=O)N(C2CCCCCC2)C1 (centres undefined)	-23.4	98.0	/	2.3	i	/	/
O=C(NC1CCCCC1)C(c1ccccc1F)n1c(=O)c(-c2cc3ccccc3[nH]2)nc2ccccc21 (centres undefined)	/	/	/	44.5*	i	41.9*	66.3*
COc1ccc(-c2cnc3c(NC=O)cc(-c4ccccc4OC)cn23)cc1OC	/	101.0	/	9.9	/	/	/
CCOC(=O)N1CCN(C(=O)C2CCN(C(=O)c3ccccc3C)CC2)CC1	14.0	96.0	/	21.7*	i	71.1*	17.6*
CS(=O)(=O)c1nc(S(=O)(=O)c2ccc(Cl)cc2)c(NCCCn2ccnc2)s1	-3.3	100.0	/	3.7	i	/	/
Cc1ccc2nc(SCC(=O)NCC3CCCO3)c(C#N)cc2c1 (centres undefined)	-0.2	89.0	-6.2	-6.6	i	/	/
Cc1cc(NC(=O)c2cc(-c3ccccc3)on2)n(-c2ccccc2)n1	-11.7	98.0	10.1	-10.6	i	/	/
CC(C)(C)NC(=O)C(c1ccccc1F)n1c(=O)c(-c2ccco2)nc2ccccc21 (centres undefined)	/	/	/	-12.8	i	/	/
O=C(Cn1cnc2sc3c(c2c1=O)CCCC3)NCC(=O)Nc1c(F)cc(F)cc1Br	-7.7	99.0	/	-16.5	i	/	/
O=C(C#Cc1cccc([N+](=O)[O-])c1)c1ccccc1	6.5	95.0	-1.4	27.2*	i	77.1*	17.0*
CCOC(=O)c1c(NC(=O)CSc2nc3ccc(C)cc3[nH]2)sc2c1CC(C)(C)NC2(C)C	2.6	97.0	/	15.5	i	/	/
Clc1nc2c(-c3ccccc3)nnn2c2ccccc12	19.7	96.0	/	24.1*	/	80.5*	61.8*
CCc1cc(=O)oc2cc(C)cc(OCC(=O)NC3CCN(Cc4ccccc4)CC3)c12	11.5	97.0	/	3.4	i	/	/
Cc1ccc(S(=O)(=O)Oc2ccccc2/C=N/NC(N)=S)cc1	-3.5	98.0	-9.2	24.2*	?	10.7	0.3
Nc1nc(N)nc(-c2ccc(Cl)cc2)n1	1.6	94.0	-0.5	2.0	i	/	/
CC(=O)Nc1ccc2sn(-c3ccccc3)c(=O)c2c1	5.2	100.0	/	30.2*	i	22.3*	-3.5
